Binding signal data for four sequences are collected here from article PMC11006913.

Assay in all cases: PBM; 200 nM protein, PBS
What all share (conditions): dsDNA, one strand shown

In experiment [1] the target is T1, NKX2-6 (Homo sapiens, UniProt A6NCS4 118-204, R150C).
T1 sequence: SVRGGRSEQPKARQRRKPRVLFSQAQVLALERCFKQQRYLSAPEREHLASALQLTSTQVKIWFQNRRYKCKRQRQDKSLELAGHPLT

For experiment [2], the target named is T2, NKX2-4 (Homo sapiens, UniProt Q9H2Z4 175-261, P217L).
T2 sequence: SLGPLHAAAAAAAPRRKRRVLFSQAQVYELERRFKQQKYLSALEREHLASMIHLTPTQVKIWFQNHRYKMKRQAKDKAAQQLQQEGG

Experiment [3] has as its target T3, NKX2-4 (Homo sapiens, UniProt Q9H2Z4 175-261, T231S).
T3 sequence: T2 sequence with L43P, T57S

Experiment [4] addresses T4, NKX2-4 (Homo sapiens, UniProt Q9H2Z4 175-261).
T4 sequence: T2 sequence with L43P

For experiment [5], the target named is T5, NKX2-4 (Homo sapiens, UniProt Q9H2Z4 175-261, R246Q).
T5 sequence: T2 sequence with L43P, R72Q

The next experiment concerns the target PITX2 (Homo sapiens, UniProt Q99697 72-157).
The next experiment concerns the target CRX (Homo sapiens, UniProt O43186 26-111, R41L).
For experiment [6], the target named is T6, NKX2-6 (Homo sapiens, UniProt A6NCS4 118-204).
T6 sequence: T1 sequence with C33R

Where a chain is given by its changes, count along the chain named.

Sequence of CRX (O43186 26-111 R41L): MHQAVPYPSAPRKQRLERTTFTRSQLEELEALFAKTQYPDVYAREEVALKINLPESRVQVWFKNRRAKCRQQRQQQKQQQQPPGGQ

In the case of GGCAGGCC, the binding signal with NKX2-6 [1] was 9.24 upbm affinity estimate (log intensity, higher = more binding, comparable within an allelic series).

Turning to CCCCGGCG, the binding signal was 9.5 upbm affinity estimate (log intensity, higher = more binding, comparable within an allelic series) in the experiment with NKX2-4 [2]; 9.48 upbm affinity estimate (log intensity, higher = more binding, comparable within an allelic series) with NKX2-4 [3]; 9.57 upbm affinity estimate (log intensity, higher = more binding, comparable within an allelic series) with NKX2-4 [4]; 9.55 upbm affinity estimate (log intensity, higher = more binding, comparable within an allelic series) in the experiment with NKX2-4 [5].

For the sequence AATTAATC, the binding signal was 12.4 upbm affinity estimate (log intensity, higher = more binding, comparable within an allelic series) in the experiment with PITX2 and 12.5 upbm affinity estimate (log intensity, higher = more binding, comparable within an allelic series) with CRX.

Consider AATTAGTG, for which, in the experiment with NKX2-6 [6], the binding signal is 11.9 upbm affinity estimate (log intensity, higher = more binding, comparable within an allelic series).
